Measurements as given in PubChem BioAssay (NCI).
This is part of a sample that, as a whole, favours compounds with a hit. Of some 83,000 tested, about 20% had one in any assay.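 For each line, cells grew in 96-well plates with the test compound present at a single concentration for 48 hours.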 The source made the active and inactive calls. Rule for the calls: active = growth percent below 10; inactive = the rest.

Experiments:
Assay in all cases: NCI-60 one-dose screen, 48 h (100 = growth as untreated, 0 = no growth, -100 = all killed)
Details in all cases: 10 µM unless noted
[1] = tested on: SR leukemia
[2] = tested on: RPMI-8226 leukemia
[3] = tested on: OVCAR-8 ovarian
[4] = tested on: OVCAR-5 ovarian
[5] = tested on: OVCAR-4 ovarian
[6] = tested on: SK-OV-3 ovarian
[7] = tested on: IGROV1 ovarian
[8] = tested on: OVCAR-3 ovarian
[9] = tested on: HS 578T breast
[10] = tested on: NCI/ADR-RES ovarian
[11] = tested on: T-47D breast
[12] = tested on: BT-549 breast
[13] = tested on: MDA-MB-435 melanoma
[14] = tested on: SW-620 colon
[15] = tested on: MCF7 breast
[16] = tested on: HCT-116 colon
[17] = tested on: HCC-2998 colon
[18] = tested on: KM12 colon

Measured: growth

O=c1scc(-c2ccc(C(F)(F)F)cc2)s1
inactive: [1] 89.9% | [2] 97.7% | [3] 94.7% | [4] 95.6% | [5] 76.8% | [6] 99.3% | [7] 72.6% | [8] 103% | [9] 92.1% | [10] 102% | [11] 95.6% | [12] 88.3% | [13] 87.5% | [14] 96.8% | [15] 64.9% | [16] 100% | [17] 76.7% | [18] 109%

COc1ccc(-c2cc(-c3ccc(Cl)cc3)c(C#N)c(=O)n2Cc2ccc(C(=O)Nc3ccccc3N)cc2)cc1
inactive: [1] 40.9% | [2] 57.1% | [3] 92.8% | [4] 96.7% | [5] 76.3% | [6] 92.6% | [7] 78.3% | [8] 42.6% | [9] 46.2% | [10] 71.2% | [11] 72.7% | [12] 56.5% | [13] 44.9% | [14] 78.9% | [15] 40.1% | [16] 69.2% | [17] 107% | [18] 57.3%

CCN1C(=S)N(c2ccccc2)C2NC(=S)N(/N=C/C=C/c3ccccc3OC)C21 (stereo not drawn)
inactive: [2] 13.3% | [4] 28.7% | [5] 45% | [6] 30.5% | [7] 23.8% | [11] 66.7% | [14] 18.3% | [15] 16.7% | [16] 10.5% | [17] 17.2%
active: [1] 8.81% | [3] 1.79% | [8] 2.96% | [9] 9.64% | [10] 4.46% | [12] 9.74% | [13] -31% | [18] 7.72%

O=C(Nc1ccccc1)Nc1ncnc2c1ncn2-c1ccc(Cl)cc1
inactive: [1] 74.1% | [2] 100% | [3] 83.7% | [4] 74.5% | [6] 75.4% | [7] 78.5% | [8] 99.5% | [9] 79.8% | [10] 74.6% | [11] 63.8% | [12] 102% | [13] 92.1% | [14] 97.7% | [15] 82.5% | [16] 36.6% | [17] 105% | [18] 87.1%
active: [5] -29.6%

Oc1ccc(Cl)cc1/C=N\NC(=S)N/N=C/c1cc(Cl)ccc1O
inactive: [1] 20.2% | [2] 29.8% | [3] 17.6% | [4] 69.7% | [5] 29.6% | [6] 58.6% | [7] 22.2% | [8] 12.7% | [9] 57.9% | [10] 14.7% | [11] 49.9% | [12] 52.7% | [13] 33.9% | [14] 50.3% | [15] 28.3% | [16] 16% | [17] 41.3% | [18] 28.6%

COC1=CC(c2ccc[nH]2)=N/C1=C\c1[nH]c(C)c(C)c1CCC(=O)OCc1ccccc1
active: [1] -47.1% | [2] -51.1% | [3] -11.3% | [4] 7.87% | [5] 9.61% | [7] 0.242% | [8] -73.8% | [9] -9.2% | [10] -0.591% | [11] 2.57% | [12] -28.7% | [13] -39% | [14] -14.8% | [15] 3.15% | [16] -76% | [17] 6.09% | [18] -20.9%
inactive: [6] 29.5%

CCN(CC)CCCCCNc1cc(OC(=O)c2ccc(Cl)cc2)cc2cccnc12
inactive: [1] 75.3% | [2] 97.7% | [3] 88.3% | [4] 118% | [5] 39.9% | [6] 119% | [7] 161% | [8] 78.7% | [9] 117% | [10] 95.1% | [11] 56% | [12] 98% | [13] 120% | [14] 105% | [15] 86.5% | [16] 83.6% | [17] 84.9% | [18] 111%

CC(C)COc1nc2c(c(=O)n(C)c(=O)n2C)n1C
active: [3] -6.67%
inactive: [1] 90.8% | [2] 110% | [4] 112% | [5] 97.7% | [6] 90.7% | [7] 109% | [8] 106% | [9] 100% | [10] 99.8% | [11] 88.6% | [12] 103% | [13] 104% | [14] 102% | [15] 86.4% | [16] 107% | [17] 102% | [18] 99.5%

CCc1ncnc2c1ccn2C(C)c1ccc(OC)c(F)c1 (stereo not drawn)
active: [13] 6.71%
inactive: [1] 16.5% | [2] 37.2% | [3] 49.2% | [4] 88.1% | [5] 54.9% | [6] 53.6% | [7] 54.9% | [8] 34.8% | [9] 69.2% | [10] 44.6% | [11] 36.1% | [12] 52.4% | [14] 27.7% | [15] 33.4% | [16] 18.8% | [17] 56.6% | [18] 27.8%

N#Cc1c(-c2ccccc2)cc(-c2ccccc2)n(CCCC(=O)Nc2ccccc2N)c1=O
inactive: [1] 22.4% | [2] 48.9% | [3] 69.1% | [4] 95% | [5] 91.9% | [6] 95.6% | [7] 51.7% | [8] 26.2% | [9] 43.5% | [10] 39.5% | [11] 64.1% | [12] 55.4% | [14] 35% | [15] 36% | [16] 45% | [17] 85.7% | [18] 42.3%
active: [13] -15.6%

C#CCOc1cccc(Nc2ncnc3cc(NC(=O)C=C)ccc23)c1
inactive: [1] 13% | [2] 13.3% | [4] 54.3% | [5] 45.5% | [6] 29.6% | [9] 18.2% | [10] 14.9% | [14] 12.1% | [15] 20.4% | [17] 60.7% | [18] 24.6%
active: [3] 4.37% | [7] 6.96% | [8] 6.09% | [11] 8.13% | [12] 7.82% | [13] -1.49% | [16] 2.37%

N#Cc1nc(-c2ccc(Cl)cc2)oc1S(=O)(=O)N1CCN(c2ccc(F)cc2)CC1
inactive: [1] 23.9% | [2] 88.4% | [3] 82.3% | [4] 108% | [5] 106% | [6] 98.3% | [7] 78.8% | [8] 108% | [9] 103% | [10] 101% | [11] 89.3% | [12] 100% | [13] 100% | [14] 72.8% | [15] 83.5% | [16] 78.7% | [17] 99.4% | [18] 102%

COc1ccc(C(O)c2cc3c(N)c(C(=O)Nc4cccc(Br)c4)sc3nc2C)cc1 (stereo not drawn)
active: [1] 8.67% | [8] 3.84% | [9] -6% | [12] 3.53% | [13] -33.4% | [15] 9.88% | [16] 6.39% | [17] -33.9% | [18] 0.956%
inactive: [2] 10.9% | [3] 13.1% | [4] 11.2% | [5] 39.7% | [6] 17.9% | [7] 11.4% | [10] 13.1% | [11] 53.2% | [14] 23.7%

O=C1Nc2ccccc2/C1=C/c1nc2ccccc2c(=O)[nH]1
inactive: [1] 31% | [2] 85.9% | [3] 93.4% | [4] 125% | [5] 94.5% | [6] 96% | [7] 69.5% | [8] 90.9% | [9] 93.4% | [10] 97% | [11] 71.5% | [12] 95% | [13] 104% | [14] 102% | [15] 60.2% | [16] 76.7% | [17] 102% | [18] 96.4%

O=C(Nc1cccc(-c2ccc(Cl)c(C(F)(F)F)c2)c1)C1CCN(Cc2cccc3cccnc23)CC1
active: [1] -25.7% | [2] -27.3% | [3] -38.3% | [7] -56.2% | [8] -66.4% | [9] 5.48% | [10] 0.0048% | [11] -55.8% | [13] -83.7% | [14] -83% | [15] -89.9% | [16] -75% | [17] -83.5% | [18] -27.4%
inactive: [4] 70.2% | [5] 17.4% | [6] 55.4% | [12] 63.5%

C1CCC([PH+](C2CCCCC2)C2CCCCC2[PH+](C2CCCCC2)C2CCCCC2)CC1.[Au].[CH-]1CCCCC1C1CCCC[N-]1 (stereo not drawn)
active: [1] -3.06% | [2] -15.6% | [3] -6.1% | [4] -69.3% | [5] -5.17% | [6] -65.8% | [7] -38.6% | [8] -92.2% | [9] -5.47% | [10] 9.87% | [11] -45.3% | [12] -40.4% | [13] -63.1% | [14] -76.4% | [15] -30.5% | [16] -40.5% | [17] -90.1% | [18] -85.2%
